# Screens deposited in PubChem BioAssay by National Center for Advancing Translational Sciences (NCATS).
# Shown are actives, neighbours in structure and some others; about 5.1% of the full set was active somewhere.
# Tau fluor cs: Counterscreen qHTS for Inhibitors of Tau Fibril Formation, Fluorescence Polarization. 280,000 tested, 0.93% active. tau K18 P301L Alexa594 fluorescence, heparin fibrillization. Potency, µM (doses to about 57.7 µM). AID 1463, 2008; also: nearly all actives have a fitted effect of over 55% in size
#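 Human K18 P301L tau (15 uM unlabeled plus 0.24 uM Alexa 594-labeled, final) in 100 mM sodium acetate pH 7 was mixed with compound and 20 uM heparin and incubated 6 hr at 37 C.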
# PNC inhibitor: High Content Assay for Compounds that inhibit the Assembly of the Perinucleolar Compartment. PC3M PTB-GFP, PNC prevalence imaging, 16 h; active compounds read low. AID 2417, 2010. activity change (PNC), negative = inhibition, % at 10 µM. 140,000 tested, 3.1% active;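 active = readout at or below -70, meaning at least 70% loss of cells showing the perinucleolar compartment, a nuclear body marking cancer cells; inconclusive = readout between -30 and a set limit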
#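 Read-out is percentage of cells bearing a perinucleolar compartment, from automated 20x imaging of fixed, Hoechst-stained PC3M PTB-GFP cells. Cells were seeded 4 h, then exposed 16 h to compound (23 nl of library stock) in duplicate plates.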
# Tau ThT inhib: qHTS for Inhibitors of Tau Fibril Formation, Thioflavin T Binding; Microtubule-associated protein tau (Homo sapiens), P10636; recombinant tau K18 P301L, heparin-induced fibrillization, ThT fluorescence; Potency, µM (highest dose often 57.4 µM), hits mostly inhibitors; 270,000 tested, 2.1% active; AID 1460, 2008; also: nearly all actives have a fitted effect of over 55% in size
#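 ThT emission at 510 nm, taken 1 hr after adding 30 uM dye, quantifies aggregates formed when 20 uM heparin acts on human tau K18 P301L for 6 hr at 37 C.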
# NPSR antag: qHTS Assay for Antagonists of the Neuropeptide S Receptor: cAMP Signal Transduction; Q6W5P4; CHO-NPSR cells, cAMP TR-FRET, antagonist mode; Potency, µM (series often up to 38.3 µM), actives largely listed as inhibitors; 220,000 tested, 1% active; AID 1461, 2008; also: nearly all actives have a fitted effect of over 50% in size
# Target sequence (Q6W5P4 whole entry, looked up): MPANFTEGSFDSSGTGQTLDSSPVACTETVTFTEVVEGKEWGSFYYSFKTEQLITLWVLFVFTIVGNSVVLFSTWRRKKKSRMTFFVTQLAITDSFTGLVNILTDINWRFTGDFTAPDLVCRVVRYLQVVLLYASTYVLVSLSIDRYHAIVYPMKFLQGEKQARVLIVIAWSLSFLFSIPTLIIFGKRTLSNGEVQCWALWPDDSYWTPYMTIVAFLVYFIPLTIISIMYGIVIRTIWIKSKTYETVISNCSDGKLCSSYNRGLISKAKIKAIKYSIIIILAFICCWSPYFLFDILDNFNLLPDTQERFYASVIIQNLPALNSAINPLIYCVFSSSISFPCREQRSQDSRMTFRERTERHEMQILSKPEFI
# KDM4E inh: qHTS Assay for Inhibitors of Human Jumonji Domain Containing 2E (JMJD2E); Lysine-specific demethylase 4E (Homo sapiens), B2RXH2; AID 2147, 2009; Potency, µM (series often up to 57.1 µM), actives largely listed as inhibitors; JMJD2E catalytic domain, FDH-coupled NADH fluorescence (FDH is formaldehyde dehydrogenase); 230,000 tested, 1.6% active; active = well fitted inhibition curve with a large enough effect, not every such curve was filed as active; inconclusive = small, poorly fitted or top-dose-only effect, or another doubt; inactive = no such curve, though single readings can be large or run the other way; also: nearly all actives have a fitted effect of over 50% in size
# Target sequence (B2RXH2 1-337 limits assumed): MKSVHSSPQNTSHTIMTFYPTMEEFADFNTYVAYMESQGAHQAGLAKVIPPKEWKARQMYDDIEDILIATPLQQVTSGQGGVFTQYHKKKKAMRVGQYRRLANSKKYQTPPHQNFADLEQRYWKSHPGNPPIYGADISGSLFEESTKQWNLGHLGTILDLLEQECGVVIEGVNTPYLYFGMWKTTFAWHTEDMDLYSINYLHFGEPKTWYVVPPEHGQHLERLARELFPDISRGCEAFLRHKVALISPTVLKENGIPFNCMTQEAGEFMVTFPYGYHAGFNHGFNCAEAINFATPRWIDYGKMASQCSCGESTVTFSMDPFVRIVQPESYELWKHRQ
# Tau fibril FP: qHTS for Inhibitors of Tau Fibril Formation, Fluorescence Polarization. 280,000 tested, 0.39% active. Microtubule-associated protein tau (Homo sapiens), P10636. K18 P301L tau heparin fibrillization, Alexa594 FP, 6 h. Potency, µM (highest dose often 57.7 µM), hits mostly inhibitors; also: nearly all actives have a fitted effect of over 55% in size
#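 Human K18 P301L fragment (15 uM unlabeled plus 0.24 uM Alexa 594-labeled) in 100 mM sodium acetate pH 7 with compound, aggregation induced by 20 uM heparin for 6 hr at 37 C. ThT (30 uM) added for 1 hr, then Alexa 594 FP read.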
# A number is an active result; – = inactive; ? = inconclusive; · = no result given; ! = not confirmed by another sample; [ ] = remark or other dose. Unless noted, calls follow the shape of the dose curve; as a rule, active = well fitted curve in the direction sought with a large enough effect; inconclusive = small, poorly fitted or top-dose-only effect, or another doubt; inactive = no such curve, though single readings can be large; an effect the other way counts as inactive or inconclusive.
SMILES,Tau fluor cs,PNC inhibitor,Tau ThT inhib,NPSR antag,KDM4E inh,Tau fibril FP
Oc1c(Br)cc(Br)cc1/C=N/NC(=S)N[C@H]1CC2C=CC1C2 (stereo partly specified),?,·,?,?,8.91µM,?
CCc1ccc(NS(=O)(=O)c2[nH]ncc2C(=O)OC)cc1,–,·,–,·,·,–
Cc1cc(-c2nc3ncccc3o2)ccc1NC(=O)c1ccc(Cl)cc1,–,·,?,·,·,–
Cc1ccc(OCCn2cc(C(=S)N3CCCC3)c3ccccc32)cc1C,–,-106,–,–,–,–
CCOC(=O)c1cnn2c(N)c(C#N)cnc12,–,·,–,–,?,–
O=C1CC(N2CCOCC2)=NN1c1ccc([N+](=O)[O-])cc1,?,·,7.1µM,–,?,–
CCCC(=O)N1CCN(c2ccc(NC(=O)c3ccc([N+](=O)[O-])o3)cc2Cl)CC1,–,·,12.6µM,3.98µM,–,?
CCCCCOc1ccc(/C=C/C(=O)Nc2sc(C)c(C)c2C(=O)OCC)cc1OC,–,·,28.2µM,·,·,?
COC(=O)C1=CN(c2cccc(C)c2)C=C(C(=O)OC)C1c1cc(OC)c(O)c([N+](=O)[O-])c1,?,?,16µM,–,–,–
CC1(C(=O)O)Cc2ccccc2C(=O)O1 (stereo unspecified),–,-100.9,–,–,–,–
Cc1ccc2c(c1)C(c1ccc(F)cc1)N(C(=O)C(C)C)CC(=O)N2 (stereo unspecified),–,·,–,·,·,–
Cc1ccc(NC(=O)CSc2nnc(-c3ccco3)c(-c3ccco3)n2)cc1,?,–,7.9µM,–,?,?
COc1ccc(/C=C/C(=O)Nc2ccc(Cl)c(Cl)c2)cc1OC,10µM[quencher],·,?,·,·,14µM
Cc1ccc(O)c(NC(=O)c2cccc(S(=O)(=O)N3CCCCC3)c2)c1,?,–,?,–,–,–
Cc1ccnc(NC(=S)NC(=O)/C=C/c2ccco2)c1,–,?,?,–,?,–
O=S(=O)(c1cccc(C(F)(F)F)c1)N1CCN(C(=S)NCc2ccco2)CC1,–,-109,–,–,–,–
CCn1c(=O)cc(SCC(=O)N2CCN(C3CCCCC3)CC2)c2ccccc21,–,–,–,–,–,–
CN1/C(=C\P(=O)(N(C)C)N(C)C)C(C)(C)c2ccccc21,?,–,32µM,–,–,?
O=C(CN1C(=O)CCc2cc(S(=O)(=O)N3CCOCC3)ccc21)NCc1ccccc1,–,·,–,·,·,–
Cn1c(-c2ccccc2)c(/C=N/NC(=O)c2ccc(O)cc2)c2ccccc21,20µM[quencher],·,?,–,?,–
CCCc1nc2ccc(NC(=O)c3ccco3)cc2c(=O)n1Cc1ccccc1Cl,–,-100.0,–,–,–,–
COc1ccc(-c2csc(Cc3nnc4n3CCCCC4)n2)cc1,–,?,–,–,–,–
CCc1ccc(CNC(=O)c2ccc3nc(C(C)C)oc3c2)cc1,–,·,–,·,·,–
O=[N+]([O-])c1ccc(C2=NN(CCO)C(=Nc3ccc(OC(F)(F)F)cc3)SC2)cc1,?,·,14µM,–,–,–
C[C@H]1Cc2c(-c3ccccc3)nc3c(c2CO1)CN(C(=O)NCCc1c[nH]c2ccccc12)CC3,–[11.6 µM],·,–[11.5 µM],·,–[11.4 µM],–[11.6 µM]
SMILES,Tau fluor cs,PNC inhibitor,Tau ThT inhib,NPSR antag,KDM4E inh,Tau fibril FP
CCn1c(C)nc2cc(C(=O)N/N=C/c3ccc(O)cc3)ccc21,–,?,?,–,–,–
Cn1c(SCC(=O)c2ccccc2)nnc1-c1ccco1,–,–,–,–,–,–
CNc1ccc(/C=C/C(=O)c2cccc3ccccc23)cc1[N+](=O)[O-],–,–,6.3µM,–,–,–
COc1cccc(/C=N/NC(=O)C(=O)NCc2cccnc2)c1OC,–,·,–,–,–,–
COc1ccc(CC(=O)Nc2ccc3nc(N4CCCCC4)cc(C)c3c2)cc1,13µM[quencher],·,?,·,·,–
Nc1c(C(=O)c2ccc(Br)s2)oc2ccccc12,?,?,10µM,–,–,–
O=C(CCC(=O)Nc1cccc(Cl)c1)N/N=C/c1cc([N+](=O)[O-])ccc1O,?,·,?,–,18µM,–
CC12C=C(/C=C/c3ccccc3)C(C)(C1)C(c1ccccc1)CC2=O (stereo unspecified),–[11.6 µM],·,–[11.5 µM],·,·,–[11.6 µM]
CN(N=Nc1ccc([N+](=O)[O-])cc1)c1ccccc1,–,–,?,–,–,–
CCOc1ccc(N2CSC3=C(C#N)C(c4ccco4)CC(=O)N3C2)cc1 (stereo unspecified),?,–,14µM,?,?,?
COc1ccc(-n2c(=O)c3sc4ccccc4c3n(CC(=O)N3CCCC3)c2=O)cc1,–,·,–,·,·,–
CCCCNCc1cc(OC)c(OCC(N)=O)cc1Br,–,-100,–,–,–,–
Cc1ccc(/C=C/C(=O)c2ccccc(=O)c2O)cc1C,?,–,12.6µM,–,28.2µM,–
COc1cccc(N2CCN(C(=O)c3c4c(nc5ccccc35)C(=O)N(C3CCCCC3)C4)CC2)c1,–,·,–,·,·,–
Cc1ccccc1NC(=O)CSc1nnc(-c2ccco2)c(-c2ccco2)n1,?,–,7.94µM,–,?,8.91µM
Cc1ccc(CNC(=O)Cn2cc(S(=O)(=O)Cc3ccccc3Cl)c3ccccc32)cc1,–,·,–,·,·,–
CCOc1cc(/C=C2\C(=O)N(c3nc(-c4ccc(Br)cc4)cs3)N=C2c2ccccc2)ccc1O,?,–,11µM,10µM,–,?
CCOc1cccc(C=Nc2cc(C)cc(C)c2O)c1O,?,?,25µM,–,?,?
